Bioassay records: PubChem BioAssay, The Scripps Research Institute Molecular Screening Center
Most compounds without a hit are left out; they make up all but 1.9% or so of the library.
OPRM1-OPRD1 inv: mu-delta opioid heterodimer inverse agonism | inhibition, % at 9.3 µM | 340,000 tested, 0.21% active | cell-based MOR-DOR heterodimer luminescence | AID 504357; in the data active = inhibition above about 22%, passing the limit was not always enough;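 also: 0% = cells with DMSO and 100% = wells without cells with DMSO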
Target sequence (P35372 whole entry, looked up): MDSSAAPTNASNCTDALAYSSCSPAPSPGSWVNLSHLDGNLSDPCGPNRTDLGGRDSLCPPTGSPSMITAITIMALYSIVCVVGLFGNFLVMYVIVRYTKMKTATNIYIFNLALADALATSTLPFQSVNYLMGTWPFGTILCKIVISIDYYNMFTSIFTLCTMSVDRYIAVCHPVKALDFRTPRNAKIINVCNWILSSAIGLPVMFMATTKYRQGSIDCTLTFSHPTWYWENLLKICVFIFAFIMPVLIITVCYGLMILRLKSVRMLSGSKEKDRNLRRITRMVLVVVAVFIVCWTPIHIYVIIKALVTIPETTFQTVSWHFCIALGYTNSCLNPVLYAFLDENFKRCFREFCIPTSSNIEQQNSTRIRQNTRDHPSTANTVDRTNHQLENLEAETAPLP
Target sequence (P41143 whole entry, looked up): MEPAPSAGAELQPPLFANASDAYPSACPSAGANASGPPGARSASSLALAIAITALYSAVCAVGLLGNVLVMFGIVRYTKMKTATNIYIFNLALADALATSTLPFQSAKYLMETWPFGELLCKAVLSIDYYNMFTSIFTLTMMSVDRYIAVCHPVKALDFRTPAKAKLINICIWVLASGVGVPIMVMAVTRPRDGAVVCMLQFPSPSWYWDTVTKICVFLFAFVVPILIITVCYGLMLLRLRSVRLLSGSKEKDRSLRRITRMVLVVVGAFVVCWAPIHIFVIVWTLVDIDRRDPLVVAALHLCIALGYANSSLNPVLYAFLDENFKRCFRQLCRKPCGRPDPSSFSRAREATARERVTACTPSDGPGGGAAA
MOR-DOR ag-1: agonists of human mu-delta opioid receptor heterodimerization. P35372+P41143. cells, OPRM1-OPRD1 heterodimerization, luminescence. activation, % at 9.3 µM. 340,000 tested, 0.3% active. AID 504326;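 also: 0% = vehicle-treated cells and 100% = reference agonist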
HTR5A ag ctr: counter-screen for OPRM1-OPRD1 agonists: human HTR5A agonism; 340,000 tested, 0.61% active; activation, % at 9.3 µM; HTR5A agonist assay, luminescence, cell-based; in the data active = activation mostly above about 9.5%, no sharp cut-off; inactive = mostly below about 7.6%;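 also: 0% = cells with vehicle only and 100% = reference agonist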
bovine MsrA act: bovine methionine sulfoxide reductase A activation; 360,000 tested, 0.3% active; purified bovine MsrA, absorbance read-out; activation, % at 10.6 µM; AID 602163; in the data active = activation above about 7.5%;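 also: 0% = vehicle and 100% = reference activator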
HTR5A inv ctr: counter-screen for OPRM1-OPRD1 inverse agonists: human HTR5A inverse agonism | AID 504634 | 340,000 tested, 0.083% active | P47898 | inhibition, % at 9.3 µM | HTR5A cell line, luminescence; in the data active = inhibition mostly above about 23%, no sharp cut-off; inactive = mostly below about 18%;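 also: 0% = cells with DMSO and 100% = no-cell wells with DMSO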
MsrA inhibitor: inhibitors of bovine MsrA. AID 651718. 360,000 tested, 0.75% active. inhibition, % at 15.5 µM. purified bovine MsrA, absorbance read-out; in the data active = inhibition above about 4.5%;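 also: 0% = vehicle wells with enzyme and 100% = reference inhibitor wells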
MOR-DOR ag-2: counter-screen for HTR5A agonists: OPRM1-OPRD1 heterodimerization agonism. shares compounds with HTR5A ag ctr. U2OS counter-screen cells, complementation luminescence, 3 h. activation, % at 9.3 µM. 800 tested, 13% active. AID 504913
HTR5A ag confirm: HTR5A (human) agonism, confirmation; activation, % at 9.3 µM; 800 tested, 17% active; shares compounds with HTR5A ag ctr; HTR5A agonist cell assay, luminescence; in the data active = activation above about 17%;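 also: 0% = cells with vehicle only and 100% = full reference agonist response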
MsrA activ conf: confirmation of bovine methionine sulfoxide reductase A activators | shares compounds with bovine MsrA act | purified bovine MsrA, absorbance read-out | activation, % at 10.6 µM | 1,000 tested, 12% active; in the data active = activation above about 4%;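 also: enzyme coupled to thioredoxin and thioredoxin reductase with NADPH; 0% = vehicle wells and 100% = reference activator wells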
MsrA inh confirm: bovine MsrA inhibition, confirmed. shares compounds with MsrA inhibitor. purified bovine MsrA, absorbance read-out. inhibition, % at 15.5 µM. 2,300 tested, 41% active; in the data active = inhibition above about 4.5%;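 also: coupled to thioredoxin reductase with NADPH and selenocystamine and DMSO as substrate; 0% = vehicle only and 100% = full effect of reference inhibitor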
The depositor's hits bear a star; x = no result shown; ! = not active in a repeat. Rule as the data show it, unless noted: active = activation above about 18%; inactive = the rest.

SMILES	OPRM1-OPRD1 inv	MOR-DOR ag-1	HTR5A ag ctr	bovine MsrA act	HTR5A inv ctr	MsrA inhibitor	MOR-DOR ag-2	HTR5A ag confirm	others
CCn1cc(CCC(=O)Nc2ccc(Oc3cccnc3)cc2)c2ccccc21	x	x	x	x	x	1.0	x	x
CC(C)(C)NC(=S)NNC(=O)[C@H]1C[C@@H]1c1ccccc1	15.3	-3.1	-2.4	8.5*	-6.4	-1.1	x	x	MsrA activ conf=-0.8
Cn1c(=O)c2c(ncn2Cc2ccc(O)c([N+](=O)[O-])c2)n(C)c1=O	x	x	x	x	x	-0.1	x	x
Oc1ccc(C2CNCCc3c2cc(O)c(O)c3Cl)cc1 (stereo not given)	-1.6	0.3	32.3*!	-0.4	9.1	0.2	1.7	56.0*
CCOC(=O)C(C)(C)CC#CCN(CC#Cc1ccccc1)S(=O)(=O)c1ccc(C)cc1	x	x	x	x	x	0.1	x	x
C#CC1c2ccccc2CCN1CC=C (stereo not given)	x	x	x	x	x	-0.8	x	x
Cc1ccc(OCC(=O)N(C)CC(=O)Nc2ccc(Cl)c(C(F)(F)F)c2)c([N+](=O)[O-])n1	-6.4	1.5	14.9*	-11.8	-36.7	-0.5	-3.1	-6.2
COc1ccc(C)cc1N(C(=O)c1ccccc1F)c1nc2ccccc2s1	-4.2	0.8	0.3	12.9*	13.6	0.0	x	x	MsrA activ conf=-0.7
COC(=O)N/N=C/c1c[nH]c2ccccc12	2.4	-0.5	8.1	-0.9	-1.0	0.9	x	x
COc1ccc(C2=Nn3c(nnc3-c3ccccc3C(F)(F)F)SC2)cc1OC1CCOC1 (stereo not given)	10.1	-1.7	20.1	-7.2	-54.1	2.2	x	x
O=S(=O)(c1ccc(S(=O)(=O)N2CCCN(Cc3ccccc3)C2)cc1)N1CCCCCC1	11.5	-2.2	15.0*	-2.0	-4.4	0.1	0.4	3.2
COc1cc2c(c3c1c(=O)c1cccc(F)c1n3C)C=CC(C)(C)O2	x	x	x	x	x	0.3	x	x
CCOC(=O)C1CCCN(CCCc2ccccc2)C1 (stereo not given)	-5.0	0.9	16.1	14.0*!	-48.9	-0.1	x	x	MsrA activ conf=-1.5
COC(=O)CC#C[C@@H](C)[C@H](NS(=O)(=O)c1ccc(C)cc1)C(C)(C)C	x	x	x	x	x	1.3	x	x
NC(=O)N/N=C\c1cc(Br)ccc1O	-1.8	0.3	-4.9	-3.3	6.2	0.0	x	x
Nc1oc2ccccc2c1C(=O)Cc1ccccc1O[C@@H]1O[C@H](CO)[C@@H](O)[C@H](O)[C@H]1O	5.5	-1.1	-1.5	13.1*	-5.6	0.1	x	x	MsrA activ conf=2.0
Cn1c(=O)c2cc(NC(=O)CCc3ccccc3)ccc2n1Cc1cccc(C(F)(F)F)c1	x	x	x	7.8*	x	1.7	x	x	MsrA activ conf=-0.4
CC(C)[C@H](NC(=O)c1ccccc1)C(=O)N1CCC[C@H]1C(=O)NCc1ccccc1	x	x	x	x	x	-0.8	x	x
CCOC(=O)/C(C#N)=C/Nc1ccccc1OC	-4.7	0.8	16.7*	-17.4	0.4	12.3*	4.2	-2.0	MsrA inh confirm=12.4*
O=C1NC(c2ccccc2)c2c(-c3ccccc3)n[nH]c21 (stereo not given)	x	x	x	x	x	1.1	x	x
Cc1cc(C)n2c(Nc3c(C)cccc3C)c(CC(C)C)nc2n1	x	x	x	-8.6	x	1.8	x	x
CCn1c(=NC(=O)c2ccco2)sc2cccc(F)c21	-9.3	1.6	20.2*	-3.2	-61.5	4.9*	2.8	-0.9	MsrA inh confirm=3.6
O=C(C1CCN(S(=O)(=O)c2ccc3c(c2)OCCO3)CC1)N1CCc2ccccc21	0.6	-0.1	33.1*	-4.5	-85.5	0.5	0.8	23.3*
O=C(C(=O)N1CCC(Cc2ccccc2)CC1)c1ccccc1	x	x	x	x	x	0.4	x	x
CN1CCc2c(sc(NC(=O)C3COc4ccccc4O3)c2C(N)=O)C1 (stereo not given)	10.7	-2.0	17.4*	-6.0	-69.1	0.2	0.3	51.5*
SMILES	OPRM1-OPRD1 inv	MOR-DOR ag-1	HTR5A ag ctr	bovine MsrA act	HTR5A inv ctr	MsrA inhibitor	MOR-DOR ag-2	HTR5A ag confirm	others
CC1=C(C#N)C(c2ccc(O)cc2)C2=C(CC(C)(C)CC2=O)N1 (stereo not given)	6.4	-0.9	-6.2	10.4*	3.5	0.4	x	x	MsrA activ conf=-1.2
O=S1(=O)c2ccc(Br)cc2OC2CCCC[C@@H]2N1Cc1ccccc1 (stereo not given in full)	x	x	x	x	x	0.1	x	x
CC(C)(C)NC(=O)NC(=O)COC(=O)CNC(=O)c1cccc(F)c1	1.1	-0.2	14.7*	-5.3	-0.7	-0.3	56.1*	25.6*
COC(=O)[C@]12C[C@H](CC(=O)N3CCOCC3)C(=O)N(Cc3ccc4c(c3)OCO4)C1=C[C@H](C(C)(C)C)O[C@@H]2C	x	x	x	x	x	-0.9	x	x
CN1C(=O)[C@@]2(O[C@H]3c4ccccc4C=CN3C3=C2C(=O)CCC3)c2ccccc21	x	x	x	x	x	1.6	x	x
COc1cc(CNc2cccc3c2S(=O)(=O)N([C@H](C)c2ccccc2)C[C@@H](COCc2ccccc2)O3)cc(OC)c1OC	x	x	x	x	x	1.3	x	x
O=C(N[C@@H](Cc1cccnc1)C(=O)N1CCC[C@H]1C(=O)NCc1ccccc1)c1ccccc1	x	x	x	x	x	-0.1	x	x
CCOC(=O)C1CCCN(C(=O)C2COc3ccccc3O2)C1 (stereo not given)	-6.0	0.9	0.4	-2.2	-12.4	0.3	x	x
COCCNC(=S)N(C)[C@H]1C[C@H]2c3[nH]c4c(-c5ccc6c(c5)OCO6)cccc4c3CCN2C(=O)[C@H]1[C@H](C)O	x	x	x	x	x	-1.8	x	x
COc1cc(CC(=O)NCc2ccc3c(c2)OCO3)cc(OC)c1OC	6.3	-1.2	0.1	-1.4	8.0	-0.7	x	x
CCCN1C(=O)c2[nH]nc(-c3ccccc3)c2C1c1ccc(F)cc1 (stereo not given)	x	x	x	x	x	1.3	x	x
O=C(O)c1ccc(NS(=O)(=O)c2cc(Cl)ccc2Cl)cc1	4.5	-1.0	15.9*	-13.2	-8.5	-0.3	2.6	0.5
Cc1cc(/C=C(\C#N)C(=O)NCCc2c[nH]c3ccccc23)c(C)n1C	6.7	-1.3	66.2*	-10.8	-172.3	2.3	-1.2	-4.6
Cc1cccc(C(=O)O/N=C2\CCSc3ccc(C)cc32)c1	-7.8	1.6	15.4*	-3.9	9.5	0.9	7.2	41.2*
CC1=C(C(=O)OC2CCCCCCC2)C(c2cccc(O)c2)NC(=O)N1 (stereo not given)	14.1	-2.5	4.8	8.9*	-1.6	0.5	x	x	MsrA activ conf=-0.9
COc1cccc(-c2sc3ccccc3c2-c2ccc(OCCN3CCCC3)cc2)c1	-52.6	9.8	16.4*	0.1	-54.0	-0.5	1.7	18.6*
COc1ccccc1NS(=O)(=O)c1cc(-c2cnc(C3CC3)o2)ccc1C	9.1	-1.8	-0.8	-4.0	2.9	0.3	x	x
CCN(CC)c1ccc(/C=N/Nc2nc(C)cc(C)n2)cc1	x	x	x	-5.3	x	3.1	x	x
COc1cccc(-c2sc3ccc(OC)cc3c2-c2ccc(OCCN3CCCC3)cc2)c1	-24.8	5.2	7.4	-1.5	-26.7	x	x	x
